Measured values from PubChem BioAssay AID624273 (Broad Institute, 2012).
Screen size: about 1,000 compounds; about 230 (23%) were called active. Inconclusive results (about 1%) are left out. The list shows a part of the results. Results with a measured potency or affinity are listed apart. Values without a mark were called inactive. No rule for the calls is given here.

biological target: Long-chain-fatty-acid--AMP ligase FadD28 (Mycobacterium tuberculosis (strain ATCC 25618 / H37Rv)) (UniProt P9WQ59); assay: inhibitors of FadD28 bisubstrate probe binding, dose response, biochemical, fluorescence polarization, cherry-pick (AID 624273); conditions: series mostly up to 50 µM; activity change, negative = inhibition: at the top concentration
Sequence (P9WQ59 whole entry, looked up): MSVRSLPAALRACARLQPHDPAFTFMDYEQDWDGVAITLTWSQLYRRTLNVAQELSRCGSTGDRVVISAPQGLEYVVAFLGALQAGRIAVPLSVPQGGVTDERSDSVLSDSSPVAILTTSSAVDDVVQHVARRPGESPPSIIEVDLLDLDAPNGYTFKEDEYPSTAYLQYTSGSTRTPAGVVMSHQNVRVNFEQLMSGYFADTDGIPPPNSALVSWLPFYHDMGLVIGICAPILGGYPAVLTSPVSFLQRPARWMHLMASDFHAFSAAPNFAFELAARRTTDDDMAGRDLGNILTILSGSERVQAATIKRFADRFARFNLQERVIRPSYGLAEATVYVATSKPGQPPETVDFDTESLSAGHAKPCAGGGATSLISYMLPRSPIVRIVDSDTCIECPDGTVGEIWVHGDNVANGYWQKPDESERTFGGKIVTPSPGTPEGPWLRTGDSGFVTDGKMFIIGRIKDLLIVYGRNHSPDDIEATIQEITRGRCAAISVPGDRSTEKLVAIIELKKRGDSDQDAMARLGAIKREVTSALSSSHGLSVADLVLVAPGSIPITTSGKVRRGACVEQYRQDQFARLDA

Point of comparison: `O=C(O)c1ccc(N/N=C/C2=Cc3ccccc3OC2)cc1`, “activity change, negative = inhibition” value -7.18%. Against it:
- CCCc1nc(N)c(C#N)c(-c2ccco2)c1CC — higher, -6.34%
- COc1ccc(S(=O)(=O)N2CCCCCC2)cc1C(=O)NCc1cccs1 — lower, -23.6%
- O=C(COC(=O)c1cccs1)Nc1cccc(S(=O)(=O)N2CCOCC2)c1 — higher, -0.358%
- CCOC1=C(C#N)CC2(CC1)c1ccccc1-c1ccccc12 — higher, -7.12%
- Cc1ccc(C)n1C(CC(=O)O)c1ccc(C#N)cc1 (centres undefined) — higher, -2.01%
- O=C1C2CC=CCC2C(=O)N1c1ccc(NCCc2ccc(O)cc2)c([N+](=O)[O-])c1 (centres undefined) — higher, -6.2%
- C=CCOc1cccc(C2C(C(=O)c3ccc(C)o3)=C(O)C(=O)N2CCCn2ccnc2)c1 (centres undefined) — higher, -6.12%
- COc1cc(C(C)=O)ccc1OC(=O)N(C)c1ccccc1 — lower, -7.74%
- COc1ccc(Cl)cc1NC(=S)N(Cc1ccc(C(=O)O)cc1)Cc1ccc(OC)c(OC)c1 — lower, -26.1%
- CC(=O)Nc1sc(N/N=C\c2ccccc2)nc1-c1cccs1 — higher, -6.1%
- O=C(O)c1cc(N/N=C/c2c[nH]c3ccccc23)ccc1Cl — higher, -0.396%
- CN1CCCC(C(=O)c2ccc(-c3ccccc3)cc2)C1 (centres undefined) — higher, -3.14%
- Cc1ccc(S(=O)(=O)N2CCN(C(=O)COC(=O)Cc3cccc(C(F)(F)F)c3)CC2)c(C)c1 — lower, -8.44%
- Cc1c(N=Cc2c(O)n(CCc3ccc(F)cc3)c(=O)[nH]c2=O)c(=O)n(-c2ccccc2)n1C — higher, -5.99%
- Cc1ccc(C)c(C(O)c2ncc(-c3ccccc3F)[nH]2)c1 (centres undefined) — higher, -0.658%
- CC1=C(C(=O)OCc2ccccc2)C(c2ccccc2Cl)NC(=O)N1C (centres undefined) — higher, 1.09%
- OC1(c2ccccc2)c2ccccc2-c2ncccc21 (centres undefined) — higher, 0.098%
- COc1ccc(Cn2c(O)c(C=Nc3ccccc3C(=O)O)c3ccccc3c2=O)cc1 — lower, -11.9%
- O=C(CNC(=S)N(Cc1ccccc1)Cc1cccnc1)N1CCOCC1 — higher, 2.04%
- CC(C=NNc1ccc([N+](=O)[O-])cn1)=Cc1ccccc1 — higher, -3.77%
- Fc1ccc(-n2cc(-c3ccccc3)c3c(N4CCOCC4)ncnc32)cc1 — higher, -3.99%
- FC(F)(F)c1cccc(NC(=S)N2CCN(c3ccccn3)CC2)c1 — higher, -5.38%
- O=C(NNc1ccc(C2CCCCC2)cc1)C(O)(c1ccccc1)c1cccs1 (centres undefined) — higher, -7.02%
- O=C(Cc1c(F)cccc1Cl)NC1CCN(Cc2ccccc2)CC1 — higher, -2.88%
- Cc1[nH]c2ccccc2c1C(=O)CN1CCSCC1 — higher, -5.36%
- O=C(O)c1[nH]c2ccccc2c1C(c1cccc(O)c1)c1c(C(=O)O)[nH]c2ccccc12 — higher, -0.575%
- COc1ccc(OC)c(C2CC(=O)Nc3c2c(=O)[nH]c2ncnn32)c1 (centres undefined) — higher, -4.84%
- CC(Oc1ccc(Cl)cc1Cl)c1nc(-c2ccc(NC(=O)c3ccco3)cc2)no1 (centres undefined) — higher, 2.14%
